Measurements from PubChem BioAssay (NCI).
Compounds without any hit were thinned out: in the full panel of roughly 83,000, 20% have a hit.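 96-well plates, one dose, 48 hours. Percent growth reported; active if below 10.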 The source made the active and inactive calls.

What was measured:
Test in all cases: NCI-60 one-dose screen, 48 h (100 = growth as untreated, 0 = no growth, -100 = all killed)
K-562 leukemia = conditions: 10 µM unless noted
MALME-3M melanoma = conditions: 10 µM unless noted
MDA-MB-231 breast = conditions: 10 µM unless noted
RXF 393 renal = conditions: 10 µM unless noted
SF-268 CNS = conditions: 10 µM unless noted
SF-295 CNS = conditions: 10 µM unless noted
SF-539 CNS = conditions: 10 µM unless noted
UACC-257 melanoma = conditions: 10 µM unless noted
M14 melanoma = conditions: 10 µM unless noted
HCT-15 colon = conditions: 10 µM unless noted
HT29 colon = conditions: 10 µM unless noted
SNB-75 CNS = conditions: 10 µM unless noted
SNB-19 CNS = conditions: 10 µM unless noted
U251 CNS = conditions: 10 µM unless noted
PC-3 prostate = conditions: 10 µM unless noted
SK-MEL-5 melanoma = conditions: 10 µM unless noted
UACC-62 melanoma = conditions: 10 µM unless noted
LOX IMVI melanoma = conditions: 10 µM unless noted
SK-MEL-28 melanoma = conditions: 10 µM
SK-MEL-2 melanoma = conditions: 10 µM unless noted

Measured: growth

O=c1oc2ccc(Cl)cc2c(=O)n1-c1ccc(F)cc1F
active: K-562 leukemia 9.99% | MALME-3M melanoma -23.8% | MDA-MB-231 breast 4.44% | RXF 393 renal 2.26% | SF-295 CNS -7.12% | UACC-257 melanoma -13.1% | SNB-75 CNS -12% | U251 CNS 7.08% | PC-3 prostate 2.49% | SK-MEL-5 melanoma -66.9% | UACC-62 melanoma 3.47% | SK-MEL-2 melanoma -26.4%
inactive: SF-268 CNS 12.3% | SF-539 CNS 13.2% | M14 melanoma 20.3% | HCT-15 colon 13.5% | HT29 colon 86.6% | SNB-19 CNS 13.6% | LOX IMVI melanoma 17.8% | SK-MEL-28 melanoma 21.8%

Cc1sc2ncnc(Sc3nc4ccccc4[nH]3)c2c1C
active: K-562 leukemia -47.4% | MALME-3M melanoma -82.7% | MDA-MB-231 breast -79.5% | RXF 393 renal -59.7% | SF-268 CNS -78.3% | SF-295 CNS -81.7% | SF-539 CNS -95.5% | UACC-257 melanoma -88.6% | M14 melanoma -78.9% | HCT-15 colon -38% | HT29 colon -64.4% | SNB-75 CNS -85.4% | SNB-19 CNS -21.7% | U251 CNS -80.9% | PC-3 prostate -43.3% | SK-MEL-5 melanoma -96.9% | UACC-62 melanoma -91.8% | LOX IMVI melanoma -80% | SK-MEL-28 melanoma -92.5% | SK-MEL-2 melanoma -81.6%

N#C/C(=C1\SC(=O)CN1c1ccccc1)c1nc2ccccc2s1
inactive: K-562 leukemia 82.8% | MALME-3M melanoma 99.3% | MDA-MB-231 breast 85.5% | RXF 393 renal 105% | SF-268 CNS 103% | SF-295 CNS 84.2% | SF-539 CNS 97.6% | UACC-257 melanoma 97% | M14 melanoma 91.2% | HCT-15 colon 95.8% | HT29 colon 108% | SNB-75 CNS 88.7% | SNB-19 CNS 94.3% | U251 CNS 91.9% | PC-3 prostate 92% | SK-MEL-5 melanoma 93.3% | UACC-62 melanoma 91.1% | LOX IMVI melanoma 88.3% | SK-MEL-28 melanoma 106% | SK-MEL-2 melanoma 86.1%

O=C(CSc1ccc2nnc(-c3cccc(F)c3)n2n1)Nc1ccc2c(c1)OCO2
inactive: K-562 leukemia 74.2% | MALME-3M melanoma 81% | MDA-MB-231 breast 48.9% | RXF 393 renal 98.5% | SF-268 CNS 51.3% | SF-295 CNS 91.6% | SF-539 CNS 84.3% | UACC-257 melanoma 94.8% | M14 melanoma 83.9% | HCT-15 colon 66.1% | HT29 colon 99.6% | SNB-19 CNS 100% | U251 CNS 70.3% | PC-3 prostate 40.1% | SK-MEL-5 melanoma 86.1% | UACC-62 melanoma 83.2% | LOX IMVI melanoma 61.1% | SK-MEL-28 melanoma 79.7% | SK-MEL-2 melanoma 92.6%
active: SNB-75 CNS -22.3%

CC(C)c1ccc(S(=O)(=O)NC(=O)NC2CCCC2)cc1
inactive: K-562 leukemia 103% | MALME-3M melanoma 97.1% | MDA-MB-231 breast 102% | RXF 393 renal 115% | SF-268 CNS 101% | SF-295 CNS 97.7% | SF-539 CNS 96.1% | UACC-257 melanoma 95.7% | HCT-15 colon 97.3% | HT29 colon 108% | SNB-75 CNS 101% | SNB-19 CNS 100% | U251 CNS 101% | PC-3 prostate 99.9% | SK-MEL-5 melanoma 101% | UACC-62 melanoma 94.7% | LOX IMVI melanoma 97.7% | SK-MEL-28 melanoma 103% | SK-MEL-2 melanoma 110%
active: M14 melanoma -52.9%

O=C(Nc1ccc(N2CCNCC2)cn1)c1[nH]ncc1Nc1ncnc2sc3c(c12)CCC3
active: K-562 leukemia -65.2% | MALME-3M melanoma -47.7% | MDA-MB-231 breast -48.9% | SF-539 CNS -51% | M14 melanoma -60.7% | HCT-15 colon -85.6% | HT29 colon -42.3% | U251 CNS -71.9% | PC-3 prostate -30.6% | LOX IMVI melanoma -79.6% | SK-MEL-28 melanoma -40.3%
inactive: RXF 393 renal 18.6% | SF-268 CNS 37.8% | SF-295 CNS 104% | UACC-257 melanoma 67.8% | SNB-75 CNS 85.7% | SNB-19 CNS 10.7% | SK-MEL-5 melanoma 59.7% | UACC-62 melanoma 38.9% | SK-MEL-2 melanoma 89.7%

NC(CCl)=NCCC[C@H](N)C(=O)O
inactive: K-562 leukemia 111% | MALME-3M melanoma 146% | MDA-MB-231 breast 95.8% | RXF 393 renal 100% | SF-268 CNS 108% | SF-295 CNS 81.1% | SF-539 CNS 103% | UACC-257 melanoma 87.6% | M14 melanoma 88.9% | HCT-15 colon 93.7% | HT29 colon 105% | SNB-75 CNS 89.6% | SNB-19 CNS 97.3% | U251 CNS 97.4% | PC-3 prostate 76% | SK-MEL-5 melanoma 93.1% | UACC-62 melanoma 91.5% | LOX IMVI melanoma 96.3% | SK-MEL-28 melanoma 107% | SK-MEL-2 melanoma 93.3%

O=C1OC(c2ccccc2)(c2ccccc2)c2ccsc21
inactive: K-562 leukemia 87% | MALME-3M melanoma 87.2% | MDA-MB-231 breast 100% | RXF 393 renal 114% | SF-268 CNS 97.3% | SF-295 CNS 97.2% | SF-539 CNS 98.9% | UACC-257 melanoma 103% | M14 melanoma 106% | HCT-15 colon 95.2% | HT29 colon 102% | SNB-75 CNS 103% | SNB-19 CNS 102% | U251 CNS 102% | PC-3 prostate 101% | SK-MEL-5 melanoma 102% | UACC-62 melanoma 94.1% | LOX IMVI melanoma 103% | SK-MEL-28 melanoma 112% | SK-MEL-2 melanoma 94%

C#CCn1cc(C=C2C(=O)N(C)C(=O)N(C)C2=O)c2cc(Cl)ccc21
inactive: K-562 leukemia 106% | MALME-3M melanoma 97.9% | MDA-MB-231 breast 105% | RXF 393 renal 103% | SF-268 CNS 96.8% | SF-295 CNS 96.4% | SF-539 CNS 94.5% | UACC-257 melanoma 112% | M14 melanoma 108% | HCT-15 colon 111% | HT29 colon 118% | SNB-75 CNS 91.6% | SNB-19 CNS 105% | U251 CNS 113% | PC-3 prostate 103% | SK-MEL-5 melanoma 99.5% | UACC-62 melanoma 94% | LOX IMVI melanoma 96.8% | SK-MEL-28 melanoma 113% | SK-MEL-2 melanoma 95.5%

COc1cc(C=C2C(=O)N(C)C(=O)N(C)C2=O)cc(CN2CCCCC2)c1O
inactive: K-562 leukemia 96.4% | MALME-3M melanoma 93.3% | MDA-MB-231 breast 98.1% | RXF 393 renal 116% | SF-268 CNS 94.1% | SF-295 CNS 104% | SF-539 CNS 100% | UACC-257 melanoma 104% | M14 melanoma 102% | HCT-15 colon 104% | HT29 colon 103% | SNB-75 CNS 89.8% | SNB-19 CNS 92.6% | U251 CNS 99.6% | PC-3 prostate 105% | SK-MEL-5 melanoma 100% | UACC-62 melanoma 96.8% | LOX IMVI melanoma 98.7% | SK-MEL-28 melanoma 102% | SK-MEL-2 melanoma 102%

O=Cc1c(OCc2cnnn2CC(=O)Nc2ccc(Cl)cc2)ccc2ccccc12
inactive: K-562 leukemia 98.6% | MALME-3M melanoma 95.2% | MDA-MB-231 breast 98% | RXF 393 renal 111% | SF-268 CNS 99% | SF-295 CNS 104% | SF-539 CNS 94.5% | UACC-257 melanoma 94.6% | M14 melanoma 100% | HCT-15 colon 101% | HT29 colon 107% | SNB-75 CNS 81.3% | SNB-19 CNS 93.8% | U251 CNS 101% | PC-3 prostate 105% | SK-MEL-5 melanoma 100% | UACC-62 melanoma 87% | LOX IMVI melanoma 99.5% | SK-MEL-28 melanoma 102% | SK-MEL-2 melanoma 102%

O=C(Nc1ccc(Cl)cc1F)c1cc(F)ccc1O
active: K-562 leukemia 5.39% | MALME-3M melanoma -21.5% | MDA-MB-231 breast -18.1% | RXF 393 renal 9.69% | SF-295 CNS -56.2% | SF-539 CNS 4.32% | UACC-257 melanoma -17.3% | M14 melanoma 2.92% | HCT-15 colon 3.11% | SNB-75 CNS -12.4% | U251 CNS -4.4% | PC-3 prostate 3.1% | SK-MEL-5 melanoma -84.4% | UACC-62 melanoma -7.35% | LOX IMVI melanoma 9.69% | SK-MEL-28 melanoma 7.52% | SK-MEL-2 melanoma -29.8%
inactive: SF-268 CNS 13.4% | HT29 colon 10.3% | SNB-19 CNS 22.8%

COc1cccc(/C(C#N)=C/c2nc3c(N4CCOCC4)nc(Cl)nc3n2C)c1
active: K-562 leukemia 0.802% | MALME-3M melanoma -45.2% | MDA-MB-231 breast -68.9% | RXF 393 renal -84.9% | SF-268 CNS -24.4% | SF-539 CNS -20.2% | UACC-257 melanoma -57.6% | M14 melanoma -54.3% | HCT-15 colon -46.4% | HT29 colon -49.8% | SNB-75 CNS -17.2% | U251 CNS -15.1% | PC-3 prostate -27.4% | SK-MEL-5 melanoma 4.5% | UACC-62 melanoma -62.3% | LOX IMVI melanoma -88.2% | SK-MEL-28 melanoma -77.5% | SK-MEL-2 melanoma -29.7%
inactive: SF-295 CNS 85.7% | SNB-19 CNS 55.6%

COc1cc(C(C)n2cc(-c3ccccc3)nn2)ccc1OC1CCCCC1 (stereo not given)
inactive: K-562 leukemia 25.9% | MALME-3M melanoma 87.7% | MDA-MB-231 breast 77.9% | RXF 393 renal 98% | SF-268 CNS 78.2% | SF-295 CNS 41.2% | SF-539 CNS 65% | UACC-257 melanoma 52.1% | M14 melanoma 79.1% | HCT-15 colon 61.2% | HT29 colon 82.3% | SNB-75 CNS 68.1% | SNB-19 CNS 68.7% | U251 CNS 81% | PC-3 prostate 69.6% | SK-MEL-5 melanoma 29.9% | UACC-62 melanoma 55.7% | LOX IMVI melanoma 63.1% | SK-MEL-28 melanoma 95.1% | SK-MEL-2 melanoma 92.8%

CCOC(=O)c1ccc2[nH]c(-c3ccccc3)cc(=O)c2c1
inactive: K-562 leukemia 97.2% | MALME-3M melanoma 104% | MDA-MB-231 breast 94.5% | RXF 393 renal 103% | SF-268 CNS 103% | SF-295 CNS 106% | SF-539 CNS 97.2% | UACC-257 melanoma 98.7% | M14 melanoma 98.9% | HCT-15 colon 92.8% | HT29 colon 103% | SNB-75 CNS 72.3% | SNB-19 CNS 94.9% | U251 CNS 97.2% | PC-3 prostate 89.1% | SK-MEL-5 melanoma 103% | UACC-62 melanoma 101% | LOX IMVI melanoma 98.2% | SK-MEL-28 melanoma 109% | SK-MEL-2 melanoma 105%
